In the first assay the target is DEXI. Nature of the assay: pooled miR-30 sensor sort-seq; sequence = guide strand. As to conditions: shRNA.
Take TAACGTGGCACTCACCAGCATG: the sensor-assay potency score (higher = more potent) was -1.35. As to TACAGGATCAGCACATTGACGA, the sensor-assay potency score (higher = more potent) was 0.243. For TTCCTGTAAACATCCATCGCAG, the sensor-assay potency score (higher = more potent) is -0.501. On to TTAAGTAGGCACAACACTCATA, for which the sensor-assay potency score (higher = more potent) was -0.271.

Another assay addresses DGKE. The assay is described as above. As to conditions: shRNA.
Sequence TTTGTTACTTGAACTTTCCATC registered a sensor-assay potency score (higher = more potent) of -0.49. Same read-out and setting: with TTGACAGCCACACTGCTGCTTG the figure was 0.0149; with TTAATTTGATCTTTCCACCCAC, 0.385. In turn, TGAACATGTATCTACTTGCGTG came in with a sensor-assay potency score (higher = more potent) of -0.503. In turn, TTTAATTCCATCTGCTTCCATT registered a sensor-assay potency score (higher = more potent) of -0.836. On the same count and under the same terms, with TTTGACAGTAATCATTTCCTTT the figure was -0.513. Still for that read-out and setting: the value for TTACTTGAACTTTCCATCGATC was -0.458; that for TTGCACTAAACAATCTTTGGTT was 0.42; that for TTGAACTTTCCATCGATCTAGT was 0.305. For the sequence TTCTTGAGCATAATCTCCTTGC, the sensor-assay potency score (higher = more potent) is -0.369. Still for that read-out and setting: the value for TTTTGGATGAACATGTATCTAC was -0.088.

For another assay, the target named is DGKH. The assay is described as above. As to conditions: shRNA.
In turn, TTTACCAGAATCACACTTCTGC gave a sensor-assay potency score (higher = more potent) of 0.827. Same read-out and setting: with TACAGTTTCACATAGCGTCTTG the figure was -0.34; with TTGAATTTACACACTTCGCAGG, -0.529; with TATGTCATTATACTCCACCTGT, -0.182. The same measure, in the same setting: with TTGCTCTACAGAAACCATCGGA the figure was 0.0953. With TTTCTTTAAACTATTTGCCCGC, the sensor-assay potency score (higher = more potent) is -0.524. Same read-out and setting: with TTGTTGATAATCGAACTCCCAG the figure was -0.448; with TGAACTTGTCTTCTGCTTCTGA, 0.759. Same read-out and setting: the value for TAACATTTTGTTGATAATCGAA was -0.475. Sequence TAAATCAAACACCTGAGCCGGA yielded a sensor-assay potency score (higher = more potent) of 0.112.

TTCATCTTCTATAATGTCCTTC displayed a sensor-assay potency score (higher = more potent) of 0.785. TAGAGGACTAACACAGAACGAA registered a sensor-assay potency score (higher = more potent) of -0.365.

For the next assay, the target named is DHCR7. Described as above. As to conditions: shRNA.
Turning to TCAATGGTCTTCAGGTACCAGG, the sensor-assay potency score (higher = more potent) was -1.35.

As for TTGCCTGTGAATTTGCAGTCTC, the sensor-assay potency score (higher = more potent) is -0.449. Same read-out and setting: the value for TGAAGTCAAACCACTTCCCGAT was -0.223; that for TTGAAGTCAAACCACTTCCCGA was -0.639; that for TTAAACTCGATGCCCATCATGT was -0.575.

TTGCTGTGGTGCCTCTGCCCAT displayed a sensor-assay potency score (higher = more potent) of -1.54.

In turn, TACAGAAGCACCTGGAAGGTGA came in with a sensor-assay potency score (higher = more potent) of 0.0614. The sequence TTGTCGAAGATGATGGTGGGCG came in with a sensor-assay potency score (higher = more potent) of -0.346.

Regarding TAGTTGTAAAAGAAATTGCCTG, the sensor-assay potency score (higher = more potent) is -0.825. The same measure, in the same setting: the value for AAGTAGTAGACGATGAAGGGGG was 0.135.

ATGGTCTTCAGGTACCAGGTTT gave a sensor-assay potency score (higher = more potent) of -0.879. On the same count and under the same terms, with TAGGAAGATGACGCTCGCCAGT the figure was -1.46; with TAGATGATGTAGAAGTAGGGCA, 0.47.

(Values after the OligoGym collection.)
Further: reference of the scale not given here.
